Measurements as given in paper PMC10163288.
These entries were drawn from the full list. The hit rate among all sequences tested is not known here.

B1: il2ra_site1_1z92_normal_mot_HHH_b1_08597_af2_000000202_0001_42_56_H_._6e12af4a48b4634929ba45889b8be782_0001_0001_0000600034_0000001_0 (protein)
chain: NVEWAIENLERLARLQGNPEVERVLRRVLELLKKNEEEAEEFLEELVRELGDKLLRLLLRMLKTA
B2: il2ra_site1_1z92_sap_14_mot_1581cc1c700002558836ca695aafbf97_0001_1_af2_000000099_0001_17_32_H_._d5167a162c519d043ddc16d89768c28c_0001_1_0001_0000100008_0000001 … (protein)
chain: SLEEEIERALKEAGVPPEEIEAIKRDIRRTQEFGIPPRSIALAVLRALKSHDEELAERVEELLRK
B3: il2ra_site1_1z92_normal_mot_HHH_b2_05238_af2_000000252_0001_38_55_H_._HHH_b1_01495_af2_0002_0000300012_0000001_0_af2pred_0001_af2pred_1 (protein)
chain: SSSSSKEESLELAERAARRAIEAGNERSARRLLKFVIEAAEELGNEELLEELEELLERLESSSSS
B4: il2ra_site2_2erj_sap_29_mot_dcd9809507f71d420582ead1f1e1bbb3_0001_000000226_0001_37_50_H_._HHH_b1_02896_af2_0001_0000500038_0000001_0_0001 (protein)
chain: SSSSSSLHELYELANRLMHALSNGDEELLEELLEELEELAKELQSDTAREIVENIRRRLSSSSSS
B5: il2ra_site1_1z92_sap_17_mot_c66c727fe7b11027095aa3ef302aaf37_0001_000000167_0001_38_52_H_._665b9007e6d0b9979c9b0c82f83b8fcc_0001_0001_0000200023_0000001_0_0001 (protein)
chain: SSSSDSRERIEELAEFLARDIKMTGNPWARRLLELLLEKAEKLGDEELREIIEQLLEELRSSSSS
B6: il2ra_site1_3nfp_sap_16_mot_HHH_b1_00461_af2_000000238_0001_1_17_H_._HHH_b2_08025_0001_0000300024_0000001_0_0001_af2pred_0001_af2pred_swapped (protein)
chain: SSSSSRILRFLEELARKAFERNDKKQLEAILKLIRKAAKQFKDEEVEELLELVEELLKKLSSSSS
B7: il2ra_site2_2erj_normal_mot_HHH_b1_05204_000000269_0001_1_15_H_._HHH_b1_00954_0001_0000200014_0000001_0_1_af2pred_0001_af2pred (protein)
chain: SSSSDLEEELRRLLEELEELVKEGDEKKFMEVALRVAKLVIENNDEEAAKLLLRLLRELRSSSSS
B8: il2ra_site2_2erj_sap_27_mot_HHH_b1_08185_000000063_0001_41_55_H_._HHH_b1_03158_0001_0000300009_0000001_0_0001_af2pred_0001_1_af2pred_swapped (protein)
chain: SSSDAQERAREVLEEVIELLRQGNHEEAKKLLEEAREILEELGDRAAVRLIEAALRLLESLSSSS
B9: il2ra_site2_2erj_sap_22_mot_c2bf78bdce995293a161f7082e24b401_0001_af2_000000082_0001_17_32_H_._HHH_b2_05133_0001_0000600016_0000001_0_0001 (protein)
chain: SSSSDEELHEIFELLSLLLEAIQKGDDELFKKLVEEVRQLIEEKGSPNLREILEWLERHFHSSSS
B10: il2ra_site2_3nfp_normal_mot_HHH_b1_04264_000000089_0001_1_18_H_._332cd829babfe32ea4315b179459513b_0001_1_0001_0000100003_0000001_0 (protein)
chain: SQEVFEVIHKLREEGDPELAISLFALLAELLLHPENEELREKLEELLEIIKKNPEEAREVARKLP
B11: il2ra_site2_2erj_normal_mot_HHH_b1_07741_000000192_0001_1_20_H_._9b1ece5d1ebc94355a99c96473898622_0001_1_af2_0001_0000300001_0000001_0 (protein)
chain: DQEEFLRRAARENPETFIRYAELLAKDAGNPELLKLVEELKEEVEKGEIPPEEAAELVVEVLEEL
B12: il2ra_site2_2erj_sap_23_mot_HHH_b1_06697_000000025_0001_41_54_H_._HHH_b2_03690_0001_0000400021_0000001_0_0001 (protein)
chain: SSSSDYEERVKELLEELRELLEEGDEEKFEELVFEVSQLIFENNDFELFAELTEIFEEFIRSSSS
B13: il2ra_site1_2b5i_normal_mot_HHH_b2_04910_000000118_0001_1_19_H_._HHH_b1_05884_0001_0000500029_0000001_0 (protein)
chain: SSSSSEETRELQELFREADELDRRGNEEEAEEVLREAIELARQAGSRSMLKMLESALKELGSSSS
B14: il2ra_site1_3nfp_normal_mot_HHH_b1_05523_000000027_0001_1_19_H_._HHH_b1_07881_af2_0001_0000100003_0000001_0_af2pred_0001_af2pred_1 (protein)
chain: SSSSTEVSRRVLELIEEALELAQNGNPEEAEEVLREALKLAEEAGNESTARFIRKALEQSSSSSS
B15: il2ra_site1_3nfp_sap_10_mot_cc4219192d8ccd35c40e7b68f9a57604_0001_af2_000000124_0001_16_32_H_._HHH_b2_07250_0001_0000100001_0000001_0_0001 (protein)
chain: SSSSSEIEEEVRELLEEAEQLLKEGDWEEAAKVVEEAMKLASQANDDELDQLIMEWVRKLSSSSS
B16: il2ra_site1_3nfp_sap_18_mot_HHH_b2_03549_000000219_0001_1_18_H_._HHH_b1_06169_0001_0000200013_0000001_0_0001 (protein)
chain: NDERVASKLVEEAARSAGVDEVEVSVSNGTLHVEVSGGDRAARRVEEAAKQIAEWLGVEVEVTFE
B17: il2ra_site1_3nfp_normal_mot_HHH_b1_01231_af2_000000170_0001_1_16_H_._HHH_b1_02076_0001_0000200037_0000001_0_af2pred_0001_af2pred_1_swapped (protein)
chain: SSSSSSREELELKERVLRLLARIRDPEEARRVLEEAEELAKELGDERLLEELEKLLKRLGSSSSS
B18: il2ra_site2_3nfp_sap_21_mot_HHH_b1_06577_af2_000000152_0001_20_36_H_._HHH_b2_07686_0001_0000600063_0000001_0_0001 (protein)
chain: SSSSDEDEERVEKLIEEIERLLEEGDRDEAARLLLEATELAARINNDELARKLLELFLKIQSSSS
B19: il2ra_site2_3nfp_normal_mot_HHH_b1_03851_000000147_0001_21_38_H_._HHH_b1_04525_0001_0000600036_0000001_0 (protein)
chain: SSSSDEERREARELFEELQELLEENDKHAVFEVLMELFELAARTGDEEAARLVLEIYAQLRSSSS
B20: il2ra_site2_2erj_sap_10_mot_HHH_b1_08207_af2_000000250_0001_43_57_H_._HHH_b2_03076_0001_0000100015_0000001_0_0001 (protein)
chain: SSSSDWLHRLYELANRITELASRGNPEEAREVLEELQELAEEANSDNAKWVAEALEKHLNSSSSS
B21: il2ra_site2_3nfp_sap_16_mot_HHH_b1_03316_000000041_0001_39_56_H_._702997820559c2f17efcc64b63c1c749_0001_1_0001_0000200016_0000001_0_0001_af2pred_0001_1_af2pred_ … (protein)
chain: DSEKELFKEALEEGDPALIDAVALAIALAERGKPPEEIEKSVERWLRAQGVPPEEIEEILELLRK
B22: il2ra_site2_3nfp_normal_mot_HHH_b2_01406_000000272_0001_41_55_H_._HHH_b2_00362_0001_0000600032_0000001_0 (protein)
chain: SSSSSDEEEEELEERLEKALEEGDKHLAAQLAAELSELLARLNDPETAVRLAVKVLEFVLSSSSS
B23: il2ra_site2_3nfp_sap_26_mot_HHH_b1_07277_000000260_0001_23_39_H_._HHH_eva_0486_af2_0001_0000400016_0000001_0_0001 (protein)
chain: SAELARRIVELVRRGDPVAEALFALLADVAYKGDPELERLLEEALEALERGNPEEAEEIVRKALK
B24: il2ra_site1_2b5i_sap_17_mot_143f78fc0439b137266e145e81963a82_0001_1_af2_000000250_0001_37_51_H_._2548690152cc24afdf538b66510d0e06_0001_0001_0000200012_0000001_0 … (protein)
chain: SSSSDEKYDEVERLFKKALELRRAGKKEEAKEVLEEALKIAEEAKDEKLVEELKRFLELLSSSSS

Biological target: il2ra, P01589
Test: yeast display titration

il2ra, P01589, sequence (P01589 whole entry): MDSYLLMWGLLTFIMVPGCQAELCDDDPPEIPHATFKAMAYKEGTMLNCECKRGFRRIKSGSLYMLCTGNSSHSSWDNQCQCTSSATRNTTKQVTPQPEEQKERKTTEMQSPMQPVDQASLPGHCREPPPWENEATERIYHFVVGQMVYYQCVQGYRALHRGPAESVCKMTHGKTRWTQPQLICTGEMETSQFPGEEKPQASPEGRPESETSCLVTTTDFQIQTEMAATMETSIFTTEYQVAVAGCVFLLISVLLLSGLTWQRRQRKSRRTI

Apparent Kd, inactive:
B1 > 311 nM
B2 no binding seen
B3 no binding seen
B4 no binding seen
B5 no binding seen
B6 no binding seen
B7 no binding seen
B8 no binding seen
B9 no binding seen
B10 no binding seen
B11 no binding seen
B12 no binding seen
B13 no binding seen
B14 no binding seen
B15 no binding seen
B16 no binding seen
B17 no binding seen
B18 no binding seen
B19 no binding seen
B20 no binding seen
B21 no binding seen
B22 no binding seen
B23 no binding seen
B24 no binding seen
